Drawing on PubChem BioAssay (NCATS), this text covers Potency, max response and outcome for 35 compounds.

Several values for one entry are separate records, joined by “and”; a condition that tells them apart may be missing. Equal values may be shown once. Inconclusive results are not listed. Activity calls are given as the source filed them. Calls come from the whole dose curve; as a rule, active = well fitted inhibition curve with a large enough effect; inconclusive = small, poorly fitted or top-dose-only effect; inactive = flat fitted curve, though single readings scatter.
% is set by controls: 0 for no effect and ±100 for the full control effect; potency is the fitted concentration of half-maximal effect.

The subject of one assay is KB-3-1. Description: Cytotoxic Profiling of Annotated Libraries Using Quantitative High-Throughput Screening (AID 1296008). Note: nearly all actives have a fitted effect of over 60% in size. The note with it: Five cell lines viability, CellTiter-Glo ATP luminescence, 48-72 h; max response: hits give low values. The procedure, abridged:
(§1)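 Cells exposed to compounds for 48 or 72 hr at 37 degrees Celsius. Viability read as ATP-coupled luminescence with CellTiter-Glo after 10 min at room temperature.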
(In ATP-based viability assays light output follows the ATP content of the culture.)
Take `C/C=C1\NC(=O)[C@H]2CSSCC/C=C/[C@H](CC(=O)N[C@H](C(C)C)C(=O)N2)OC(=O)C(C(C)C)NC1=O` (stereo not given in full): the Potency is 9.2 nM (active).
As to `CCCCCCCC(=O)CC[C@@H]1[C@@H](C/C=C\CCCC(=O)OC(C)C)[C@@H](O)C[C@H]1O`, the max response was 7.18% (inactive).
As for `O=C(Nc1cccc(C(F)(F)F)c1)Nc1ccc(Br)cc1-c1nn[nH]n1`, the max response is 7.51% (inactive).
In the case of `O=C1O[C@H]2[C@H](O)[C@@H]1OC(O)[C@H]2O` (stereo not given in full), the max response was -7.29% (inactive).
In the case of `CCOC(=O)COc1ccc2c(C)c(CCN(CC)CC)c(=O)oc2c1`, the max response is -7.36% (inactive).
For `C/C(=C(/CCO)SSCC1CCCO1)N(C=O)Cc1cnc(C)nc1N` (stereo not given), the max response was -15.4% (inactive) and -10.3% (inactive).
Consider `CC(=O)[C@@]1(O)CC[C@H]2[C@@H]3C=C(Cl)C4=CC(=O)CC[C@]4(C)[C@H]3CC[C@@]21C`, for which the max response was -17.5% (inactive).
Regarding `CC(C)(C)NC(=O)[C@H]1CC[C@H]2[C@@H]3CC=C4C=C(C(=O)O)CC[C@]4(C)[C@H]3CC[C@]12C`, the max response is -6.72% (inactive).
Still for that read-out and setting: as for `O=P(O)(O)C(Sc1ccc(Cl)cc1)P(=O)(O)O`, the figure is 2.09% (inactive); as for `NCCC(=O)[N-][C@@H](Cc1cnc[nH]1)C(=O)O.[Zn]`, -13.6% (inactive).

The subject of the next assay is NIH3T3. The assay is described as above. To be noted: Five cell lines viability, CellTiter-Glo ATP luminescence, 48-72 h; max response: hits give low values. The procedure, abridged: as §1
Turning to `Cc1cc(C)nc(SCC(=O)Nc2ncc(Cc3cccc4ccccc34)s2)n1`, the max response is -0.172% (inactive).
Regarding `CC(C)(O)C(=O)N1CCN(c2ccc(C(F)(F)F)c(C3=C(c4c[nH]c5ccccc45)C(=O)NC3=O)c2)CC1`, the max response was -9.17% (inactive).
As to `C#CCOc1ccc2c(c1)c(-c1ccc(C(C)C)cc1)nc(=O)n2C(C)C`, the max response is -1.76% (inactive).
Consider `C=C1CC[C@@H]2[C@](C)(CO)[C@H](O)CC[C@@]2(C)[C@@H]1/C=C/C1=CCOC1=O`, for which the max response is -1.38% (inactive).
`CC[N+]1(C/C2=C/CCCCCC2)CCC(NC(=O)C2c3cc(Cl)ccc3Oc3ccc(Cl)cc32)CC1` (stereo not given): the call was inactive.
For the compound `C/C=C/C=C/c1cc2c(C=O)c(O)c(CC=C(C)C)cc2o1`, the max response is 1.86% (inactive).
On to `COc1cc2ncc(-c3ccccc3)nc2cc1OC`, for which the result was inactive.
For the compound `COc1cc(CCc2ccc(OCC=C(C)C)cc2)cc(OC)c1OC`, the max response is -1.52% (inactive).
Same read-out and setting: next, `O=C(Nc1ccc(-n2nc(C(F)(F)F)cc2C(F)(F)F)cc1)c1ccncc1F`: 2.03% (inactive).
Consider `COC(=O)c1sccc1S(=O)(=O)Nc1ccc(Nc2ccccc2)cc1OC`, for which the max response is 1.31% (inactive).
Same read-out and setting: next, `N#Cc1ccc(-c2ccc(S(=O)(=O)Nc3cccc(N)n3)cc2)cc1`: -2.42% (inactive); `CC(=O)OC[C@]12[C@H](OC(C)=O)C(=O)[C@@H]3[C@@H](O)[C@@]14O[C@@]3(C)COC(=O)c1cccnc1[C@@H](C)[C@H](C)C(=O)O[C@@H]([C@H](O)[C@@H]2OC(C)=O)[C@]4(C)O`: -17.4% (inactive); `Cc1cc(-c2cc(OC(=O)c3ccccc3)ccc2Cl)cc2nnc(Nc3ccc(OCCN4CCCC4)cc3)nc12`: -28.4% (inactive).
On to `COc1c(C(O)CC(C)C)ccc2c1C(=O)OCc1cc(C)cc(O)c1O2` (stereo not given), for which the max response is -2.04% (inactive).
The same measure, in the same setting: next, `Nc1nc2c(c(N3CC[C@@H](N)C3)n1)CCCc1ccccc1-2`: -2.56% (inactive); `CN1CCN(C(=O)CN[C@@H]2C[C@H]2c2ccc(OCc3ccccc3)cc2)CC1`: -9.45% (inactive).
`CC(=O)OC1CCC2(C)C(CCC3(C)C2CC=C2C4C(C)C(C)CCC4(C)CCC23C)C1(C)C(=O)O` (stereo not given): the max response was -0.103% (inactive).
Regarding `O=C(Nc1cc(C(F)(F)F)cc(C(F)(F)F)c1)c1cnc(Cl)nc1C(F)(F)F`, the max response is -1.85% (inactive).
For the compound `O=C(N[C@@H]1CCCc2c1cnn2-c1ccc(F)cc1F)c1ccccn1`, the max response is 3.41% (inactive).
Same read-out and setting: as for `COC(=O)c1ccc2c(c1)nc(NC(=O)c1ccccc1)n2CCCc1ccccc1`, the figure is 1.52% (inactive); as for `COC1C(O)C(OC2CCC3(C)C(CCC45CCC6C7(COC(=O)C7)OC4(O)C6(C)CCC35)C2)OC(C)C1OC1OC(CO)C(OC2OC(CO)C(O)C(O)C2O)C(O)C1O` (stereo not given), 1.1% (inactive).
Consider `O=C(Nc1ccccc1)N1CCN(c2nc(-c3ccccc3)ns2)CC1`, for which the max response is -11.1% (inactive).
In the case of `Cc1ccc(F)cc1S(=O)(=O)N[C@@H]1CCN(Cc2ccc(OC(C)C)cc2)C1`, the max response was -14.7% (inactive).
Still for that read-out and setting: next, `OC(CC1c2ccccc2-c2cncn21)C1CCCCC1` (stereo not given): -17.5% (inactive); `CC(=O)OC1CC(O)(C(C)C)C2C(OC(=O)c3ccc(O)cc3)C=C(C)C(=O)CC12C` (stereo not given): 0.784% (inactive).
